MEKK2 WT-MEK5 – raises or lowers MEK5 binding to wildtype human MEKK2 PB1 domain. Q9Y2U5. bead flow cytometry, Alexa488-MEK5 binding to MEKK2 WT; actives lie on both sides. binding response (% of control), % at 10 µM. 290,000 tested, 1.1% active. AID 1531; in the data active means binding response below about 67% or above about 130%
MEKK3 PB1 HTS – MEKK3-MEK5 PB1 interaction, increase or decrease. Q99759. bead-based flow cytometry, Alexa488-MEK5 binding to MEKK3; actives lie on both sides; 0 = blocked by unlabeled MEK5, 100 = vehicle. binding response (% of control), % at 10 µM. 290,000 tested, 1.4% active;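 active means binding response more than 3 SD above or below the average of its plate-row segment, actives on both sides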;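 further: Alexa488 bead fluorescence after subtracting the streptavidin-only scavenger bead signal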
B2AR ag – agonists of human beta-2 adrenergic receptor inducing internalization; P07550; response, % (concentration not given with the values); AID 504454; Am2.2-beta2AR cells, FAP receptor internalization, flow cytometry; 340,000 tested, 0.43% active;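 active means response above a set limit, near 3 SD of response in nonfluorescent compounds, cut at about 42% in these data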
Target sequence (P07550 whole entry, looked up): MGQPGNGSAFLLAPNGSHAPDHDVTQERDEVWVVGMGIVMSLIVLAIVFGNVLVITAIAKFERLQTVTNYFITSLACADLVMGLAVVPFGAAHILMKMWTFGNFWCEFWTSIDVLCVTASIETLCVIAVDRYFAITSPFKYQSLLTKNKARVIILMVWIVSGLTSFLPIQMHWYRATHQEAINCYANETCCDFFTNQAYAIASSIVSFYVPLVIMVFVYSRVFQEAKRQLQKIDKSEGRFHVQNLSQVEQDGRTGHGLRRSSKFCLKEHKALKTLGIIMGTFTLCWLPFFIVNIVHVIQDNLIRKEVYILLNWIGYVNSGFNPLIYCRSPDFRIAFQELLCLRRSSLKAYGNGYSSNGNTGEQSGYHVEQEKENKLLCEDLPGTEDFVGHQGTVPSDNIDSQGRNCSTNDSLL
GRK2 inh – human GRK2 inhibition via aptamer displacement; AID 488847; 330,000 tested, 0.59% active; P25098; bead flow cytometry, FAM-aptamer displacement from GRK2; inhibition of aptamer binding, % at 10 µM;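 active means inhibition of aptamer binding above 40%, roughly 3 SD of noise, on plates passing a quality check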;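 further: median bead fluorescence of bound FAM aptamer so fluorescent compounds give negative values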
MEKK2 mut-MEK5 – signal of MEK5 binding to mutant human MEKK2 PB1 domain. bead flow cytometry, Alexa488-MEK5 binding to MEKK2 mutant. AID 1530. 290,000 tested, 0.35% active. percent response, % at 10 µM; in the data active means percent response above about 24%, passing the limit was not always enough
MEKK2wt confirm – raises or lowers MEK5 binding to wildtype human MEKK2, retest. shares compounds with MEKK3 PB1 HTS. bead flow cytometry, Alexa488-MEK5 binding to MEKK2 WT; actives lie on both sides. binding response (% of control), % at 10 µM. 5,900 tested, 2.4% active; in the data active means binding response below about 16% or above about 210%; inactive means in between
MEKK2mut-MEK5 – signal of MEK5 binding to mutant human MEKK2, retest. percent response, % at 10 µM. AID 1893. shares compounds with MEKK3 PB1 HTS. bead flow cytometry, Alexa488-MEK5 binding to MEKK2 mutant. 5,900 tested, 2% active; in the data active means percent response mostly above about 71%, no sharp cut-off; inactive means mostly below about 38%;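 further: higher means compound restores mutant binding toward wildtype level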
MEKK3 confirm – confirmation of inhibitors of MEK5 binding to human MEKK3; AID 1894; 5,900 tested, 1.8% active; shares compounds with MEKK3 PB1 HTS; bead flow cytometry, Alexa488-MEK5 binding to MEKK3; stronger effect = lower value; binding response (% of control), % at 10 µM;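 active means binding response below 72% of control, or above a set upper limit, though filed actives all read lower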;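 further: 100% = DMSO only wells and 0% = binding blocked by excess unlabeled MEK5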
The depositor's hits bear a star; / = no result given; ! = not active in a repeat; [ ] = remark or other dose. Hits are enriched below; roughly 2.9% of the tested compounds scored in any of these assays.

SMILES	MEKK2 WT-MEK5	MEKK3 PB1 HTS	B2AR ag	GRK2 inh	MEKK2 mut-MEK5	MEKK2wt confirm	MEKK2mut-MEK5	MEKK3 confirm
CC(=O)Nc1ccccc1NC(=O)c1cccc2ccccc12	85	80	-1	0	-2	/	/	/
CC(C)c1ccc(NC(=O)c2snc3ccc(Cl)cc23)cc1	105	130*	12	1	-1	103	-3	107
c1ccc2nc3ccccc3nc2c1	68	46*[inhibitor]	-5	0	1	103	7	105
CCOC(=O)C1=C(COC(=O)c2cc(OC)c(OC)cc2[N+](=O)[O-])NC(=O)NC1C (configuration not stated)	/	/	10	1	/	/	/	/
Cc1ccc(C)c(NC(=O)CSc2nc(=O)n(CCN3CCOCC3)c3c2CCCC3)c1	/	/	-8	1	/	/	/	/
CC1CCCN(CCOc2ccc(Br)cc2)C1 (configuration not stated)	112	198*	8	1	0	91	-12	87
Cc1c(CCOC(=O)C23CC4CC(CC(C4)C2)C3)sc[n+]1Cc1ccccc1	112	102	7	0	2	/	/	/
CCc1ccc(CNCc2ccc(OCC(O)CN(C)Cc3ccccc3)cc2)nc1 (configuration not stated)	170*	105	4	0	59*	148	28	109
CN1CCN(CC(=O)N2c3ccccc3C(C)(c3ccc(Cl)cc3)CC2(C)C)CC1 (configuration not stated)	112	105	12	0	27*	111	-1	100
Cc1ccc(-c2nc(C(=O)NCCCN3CCOCC3)cc3c2[nH]c2ccccc23)cc1	142*	101	-26	0	21	156	41	108
O=C(CC1C(=O)NCCN1CC1CCCCC1)NCc1cc(F)ccc1F (configuration not stated)	118	99	9	0	11	/	/	/
COc1ccc(-c2csc3ncnc(Sc4nnnn4C)c23)cc1	/	/	1	4	/	/	/	/
CSc1nc2ccccc2n1CC(=O)Nc1c(C)cccc1C	71	49*[inhibitor]	0	0	6	100	-4	97
Cn1nnc2cc(C(=O)Nc3ccccc3F)ccc21	98	100	0	1	1	/	/	/
O=[N+]([O-])c1ccccc1/C=C/C=N/Nc1nc(N2CCCCC2)nc(N2CCCCC2)n1	99	99	-4	0	-2	/	/	/
c1ccc(-n2ncc3c(NCCN4CCCCC4)ncnc32)cc1	113	104	2	0	25*	122	11	104
Cc1cc(S(=O)(=O)Nc2ccc(C(=O)NCc3cccnc3)cc2)ccc1F	/	/	3	3	/	/	/	/
COc1cccc2cc(C(=O)N3CC(C)OC(C)C3)c(=O)oc12 (configuration not stated)	99	99	1	0	-3	/	/	/
Cc1ccc(-n2[nH]c(C)c(C=NCc3ccncc3)c2=O)cc1	125	130*	-4	0	26	98	1	102
Cc1nc(C)c(C(=O)NCc2ccc(Cl)cc2)o1	81	76*[inhibitor]	7	1	-6	99	-2	104
CCC/C=C1/CCCOC(C(=O)NCCNCCO)(C(F)(F)F)C1 (configuration not stated)	81	71*[inhibitor]	3	1	-7	97	3	97
COc1cc(CNCCc2ccccc2)cc(Br)c1OCC(=O)Nc1ccccc1C	182*	95	25	0	33	137	15	106
COc1ccc(C(=O)Cn2c(C(C)=O)nc3ccccc32)cc1	/	/	-15	/	/	/	/	/
CC(C)CNC(=O)COC(=O)CNC(=O)c1cc(Cl)cc([N+](=O)[O-])c1	105	149*	-4	0	0	104	9	109
O=C(CSc1nnc2c(Cl)cc(C(F)(F)F)cn12)Nc1ccc2c(c1)OCO2	87	87	-7	0	-6	/	/	/
SMILES	MEKK2 WT-MEK5	MEKK3 PB1 HTS	B2AR ag	GRK2 inh	MEKK2 mut-MEK5	MEKK2wt confirm	MEKK2mut-MEK5	MEKK3 confirm
O=C(NCCN1CCCC1)c1ccc2c(c1)N(Cc1cccc(Cl)c1)C(=O)c1ccccc1S2(=O)=O	122	99	3	0	12	/	/	/
CN1CCN(S(=O)(=O)c2ccc(NC(=O)c3ccccc3Cl)cc2)CC1	105	100	4	1	2	/	/	/
CC1(C)Cc2cccc(OCC(O)CN3CCN(c4ccccn4)CC3)c2O1 (configuration not stated)	127	127*	-7	/	9	101	-5	101
Cc1ccc(-n2nc(-c3ccccc3)cc2Nc2ccccc2N)cc1	113	139*	-6	3	1	100	-8	101
O=C(O)CCCNc1c(C(=O)Nc2ccc(Cl)cc2)cc([N+](=O)[O-])cc1[N+](=O)[O-]	118	135*	7	2	11	105	8	107
C[C@H](CO)N1C[C@H](C)[C@@H](CN(C)S(=O)(=O)c2cn(C)cn2)Oc2c(NS(=O)(=O)c3cn(C)cn3)cccc2C1=O	/	/	4	0	/	/	/	/
CCOC(=O)N/N=C/c1cn(CCCOc2ccccc2)c2ccccc12	100	140*	-9	0	-1	93	-4	99
CC(NC(=O)Nc1ccc(F)cc1)C(c1cccs1)N1CCCC1 (configuration not stated)	117	142*	2	0	1	109	3	105
CCN(CC)C(=O)c1ccccc1NC(=O)CN1C(=O)c2ccccc2S1(=O)=O	106	102	-1	4	3	/	/	/
O=C(CCCC(=O)N(CC(=O)NC1CCCC1)C1CCCC1)Nc1ccccn1	87	72*[inhibitor]	0	2	-12	-1.0*[inhibitor]	-3	98
COc1ccc(Cl)cc1C(=O)O/N=C(\N)c1ccccn1	108	103	0	0	4	/	/	/

Screening data deposited in PubChem by NMMLSC.
